Measurements as given in PubChem BioAssay (NCI).
The panel holds about 83,000 compounds, 20% with a hit somewhere; the sample as a whole holds those more often.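 Note: values are percent growth. 100 is the growth of untreated cells, values between 100 and 0 indicate rising inhibition; between -100 and 0 indicates cell death.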 The source made the active and inactive calls.

What follows are compounds tested on SK-OV-3 ovarian (assay: NCI-60 one-dose screen, 48 h (100 = growth as untreated, 0 = no growth, -100 = all killed)). Conditions: 10 µM.
Protocol: Growth inhibition of the SK-OV-3 human tumor cell line is measured as a screen for anti-cancer activity. Cells are grown in 96 well plates and exposed to the test compound for 48 hours. Compounds are tested at a single concentration, which is 10^-5 M for most compounds. The reported endpoint is percent growth (GI% or GIPRCNT), where numbers from 0 - 100% represent growth inhibition, and numbers from -100% - 0 represent cell death. For example, a value of 40 represents 60% growth inhibition. A value of 0 means no net growth occurred over the course of the experiment. A value of -40 indicates 40% of cells at the beginning of the experiment died by the end of the experiment. A value of -100 means all cells are dead at the end of the experiment.
NCI-60 Human Tumor Cell Lines Screen was performed using the standard one-dose NCI protocol, which is described in more detail at https://dtp.cancer.gov/discovery_development/nci-60/default.htm.
Compounds with GIPRCNT values below 10 were considered active. Activity score was based on GIPRCNT using the following formula: […]
Score is 0 for GIPRCNT values of 100 or above, 50 for GIPRCNT values of 0, and 100 for GIPRCNT values of -100.

Row | SMILES | growth
1 | CCOC(=O)Nc1ccc2c(c1)C(=O)N(CCOC)c1ccccc1O2 | 37.3% (inactive)
2 | N=C(N)c1ccc(-c2ccc(-c3ccccc3)s2)cc1F | -92.4% (active)
3 | COc1cc(-c2c(C#N)c(N)n3c(nc4ccccc43)c2C#N)cc(Br)c1OC | 49.3% (inactive)
4 | CCNC1(NC#N)CCCCC1 | 104% (inactive)
5 | COc1cc(C2C=C(c3ccc(Cl)cc3)N=C3SC(C)=CN32)cc(OC)c1OC (stereo not given) | 118% (inactive)
6 | Cc1cc(/C=C2\SC(=Nc3ccccc3)N(C3CCCC3)C2=O)c(C)n1-c1ccc(Cl)cc1 | -90.5% (active)
7 | CC1(CO)CCCC12OCCO2 (stereo not given) | 111% (inactive)
8 | COc1ccc(-c2csc(NC(=O)CO[N+](=O)[O-])n2)cc1 | 108% (inactive)
9 | O=C(NCc1cn(Cc2cccc(Oc3ccccc3)c2)nn1)c1cccnc1Nc1ccccc1 | 49.6% (inactive)
10 | NS(=O)(=O)c1ccc(N2N=C(c3ccc(-c4ccccc4)cc3)CC2c2ccc(Cl)cc2)cc1 (stereo not given) | 95% (inactive)
11 | c1ccc(C2CCCCC2)c(OCCCCCN2CCNCC2)c1 | 94.9% (inactive)
12 | CCOC(=O)[C@@H]1[C@H](c2ccccc2)[C@H]([N+](=O)[O-])[C@H](c2cn(-c3ccccc3)nc2C)N1Cc1ccccc1 | 84.3% (inactive)
13 | Clc1cc(Cl)c(Cl)c(-c2nc(-c3cccnc3)cs2)c1 | 102% (inactive)
14 | O=C(Nc1ccc(CN2CCOCC2)cc1)c1ccc(-c2cc(Cl)ccc2Cl)o1 | 81.5% (inactive)
15 | COc1cc(-c2cc(-c3cc(OC)c(OC)c(OC)c3)nc3nc(N)[nH]c(=O)c23)ccc1Oc1ccnc2cc(Cl)ccc12 | 26.2% (inactive)
16 | CCCCCCCCCCCCCC[n+]1ccccc1 | -0.0653% (active)
17 | CCCCCCOc1ccc(/C=C/C(=O)c2ccc(B(O)O)cc2)cc1 | 87.3% (inactive)
18 | N#Cc1c(-c2ccccc2)nc(SCC(=O)N2CCOCC2)[nH]c1=O | 90.7% (inactive)
19 | COc1ccc(C2CC(c3ccc(-c4ccccc4)cc3)=NN2c2ccc(S(N)(=O)=O)cc2)cc1 (stereo not given) | 79.5% (inactive)
20 | CC(Oc1ccc(Cl)cc1)c1ccccc1 (stereo not given) | 103% (inactive)

Row | SMILES | growth
21 | CCOC(=O)c1c(Cl)c2c(n1Cc1cccc(OC)c1)-c1oncc1CC2 | 17.2% (inactive)
22 | COC(=O)c1c(C)nc(Nc2nc3ccccc3s2)nc1-c1ccc(Cl)cc1Cl | 102% (inactive)
23 | COc1ccc(-c2nnc(COc3ccc(NC(=O)Nc4ccccc4)cc3F)o2)cc1 | 99.1% (inactive)
24 | CNC(=O)c1cc(Oc2ccc(NC(=O)Nc3ccc(Cl)c(OC(C)C)c3)c(F)c2)ccn1 | 82.8% (inactive)
25 | CCCC(C)c1ccc(OCCCCCCN2CCNCC2)cc1 (stereo not given) | 87% (inactive)
26 | O=C(Nc1cccc(C(F)(F)F)c1)C(Cl)Cl | 103% (inactive)
27 | CCOC(=O)c1c(C(F)(F)F)n([O-])c2ccc(OC)cc2[n+]1=O | 23.8% (inactive)
28 | NC1CCC(Nc2nc(NCc3ccc(-c4cccs4)nc3)c3ncn(C4CCCC4)c3n2)CC1 (stereo not given) | 4.04% (active)
29 | COc1ccc(-c2cn[nH]c2-c2cc(OC)c(OC)c(OC)c2)cc1 | 10.2% (inactive)
30 | O=C(NNC(=O)c1ccncc1)Nc1ccc([N+](=O)[O-])cc1 | 104% (inactive)
31 | O=C(COc1ccc(-c2nc3ccccc3[nH]2)cc1)N=Nc1c(O)[nH]c2ccccc12 | 105% (inactive)
32 | CC1(C)Cc2c(cn(Cc3ccccc3)c2-c2ccccc2)-c2oncc21 | 96.4% (inactive)
33 | COc1cc(-c2nc3ccc(C)cc3[nH]2)ccc1OCc1nnc(-c2ccc(CC(C)C)cc2)o1 | 94.4% (inactive)
34 | O=C(/C=C/c1nnc2n(Cc3ccccc3)c(=O)c3c4c(sc3n12)CCCC4)c1ccccc1 | 108% (inactive)
35 | CCn1nc(-c2ccccn2)c2cccnc2c1=S | 94.7% (inactive)
36 | COCc1cc2c(cc1Br)OCO2 | 95.3% (inactive)
37 | Oc1ccc(Cn2cc3c(c2-c2ccccc2)CCc2cnoc2-3)cc1 | 94.4% (inactive)
38 | Clc1cc(Cl)c(OCCCCCCN2CCNCC2)c(Cl)c1 | 98% (inactive)
39 | COc1cc(CSc2nc3ccc(Cl)cc3c(=O)n2-c2ccccc2)cc(OC)c1OC | 94.4% (inactive)
40 | CCOC(=O)c1ccc(NC(=O)Nc2nncs2)cc1 | 3.12% (active)
